The supplement of paper PMC6555819

What was measured:
Assay in all cases: PBM binding z-score (relative to random genomic background probes); higher = stronger binding; sequences stand for … in GC…GCGATTGACAGCGTAGAATGAAGG
[1] = system: FXR:RXRa (NR concentration 270 nM, RXRa partner concentration 90 nM)
Outline: (§1)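 On custom Agilent 4×180K arrays, double-stranded probes with 34-nt variable regions carried direct-repeat seeds, single-nucleotide variants, half-site ablations or random human genomic background. Ligand-free nuclear receptor dimers were applied for 1 h, and binding was read with antibodies against each partner (one per run). Binding z-scores come from regression-normalized fluorescence, with the random background probes as reference.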

[2] = system: LXRa:RXRa (NR concentration 270 nM, RXRa partner concentration 90 nM)
Outline: as §1

[3] = system: LXRa homodimer (NR concentration 270 nM)
Outline: as §1

[4] = system: LXRb:RXRa (NR concentration 270 nM, RXRa partner concentration 90 nM)
Outline: as §1

[5] = system: LXRb homodimer (NR concentration 270 nM)
Outline: as §1

[6] = system: PPARa:RXRa (NR concentration 270 nM, RXRa partner concentration 90 nM)
Outline: as §1

[7] = system: PPARg:RXRa (NR concentration 180 nM, RXRa partner concentration 90 nM)
Outline: as §1

[8] = system: PPARg:RXRa 270nM:90nM, anti-RXR (NR concentration 270 nM, RXRa partner concentration 90 nM)
Outline: as §1

[9] = system: PPARg:RXRa 30nM:10nM, anti-RXR (NR concentration 30 nM, RXRa partner concentration 10 nM)
Outline: as §1

[10] = system: PPARg:RXRa 90nM:30nM, anti-RXR (NR concentration 90 nM, RXRa partner concentration 30 nM)
Outline: as §1

[11] = system: PPARg:RXRa DBDmut IVT, anti-RXR (DBD mutation: RXRa K156A/R161A, NR concentration 270 nM, RXRa partner concentration 90 nM)
Outline: as §1

[12] = system: PPARg:RXRa IVT, anti-PPARg (NR concentration 270 nM, RXRa partner concentration 90 nM)
Outline: as §1

[13] = system: PPARg DBDmut:RXRa IVT, anti-PPARg (DBD mutation: PPARg1 K132A/R137A, NR concentration 270 nM, RXRa partner concentration 90 nM)
Outline: as §1

[14] = system: PPARg DBDmut IVT, anti-PPARg (DBD mutation: PPARg1 K132A/R137A, NR concentration 270 nM)
Outline: as §1

[15] = system: PPARg homodimer (NR concentration 180 nM)
Outline: as §1

[16] = system: PXR:RXRa (NR concentration 270 nM, RXRa partner concentration 90 nM)
Outline: as §1

[17] = system: PXR homodimer (NR concentration 270 nM)
Outline: as §1

[18] = system: RARa:RXR (NR concentration 270 nM, RXRa partner concentration 90 nM)
Outline: as §1

[19] = system: RARa homodimer (NR concentration 270 nM)
Outline: as §1

[20] = system: RARb:RXRa (NR concentration 270 nM, RXRa partner concentration 90 nM)
Outline: as §1

Sequence	PBM binding z-score [1]	PBM binding z-score [2]	PBM binding z-score [3]	PBM binding z-score [4]	PBM binding z-score [5]	PBM binding z-score [6]	PBM binding z-score [7]	PBM binding z-score [8]	PBM binding z-score [9]	PBM binding z-score [10]	PBM binding z-score [11]	PBM binding z-score [12]	PBM binding z-score [13]	PBM binding z-score [14]	PBM binding z-score [15]	PBM binding z-score [16]	PBM binding z-score [17]	PBM binding z-score [18]	PBM binding z-score [19]	PBM binding z-score [20]
CCTAGCAGGCAAGGGTCACTCAAGCATTTCGCTT	2.9	2.67	-0.242	2.45	-0.627	3.8	1.77	3.27	0.737	2.48	0.337	0.835	-1.27	-1.7	1.35	2.99	-0.946	3.86	-0.178	3.31
ACTAGCAGGCCAAGGTTGGGTCACTCAAACAAAG	-0.0834	-0.151	-0.416	0.203	-1.03	1.39	0.643	1.19	-0.515	0.491	0.282	0.868	-0.95	-1.46	0.597	0.524	-0.493	1.24	-0.93	1.69
TGACTGAGGTTATAAGATCAGGGAACGTTGCAAA	1.3	1.14	-0.497	1.08	-0.238	2.27	0.706	0.976	0.531	0.783	-0.568	0.535	-0.045	-0.27	0.479	0.649	-0.0741	1.25	-0.694	1.15
TGCATGAGGTTATAAGATCAGGGAACGTTGCAAA	1.67	1.59	-0.113	0.956	0.14	2.37	0.778	1.2	0.448	0.789	-0.354	0.643	0.656	0.178	0.466	0.667	-0.0693	1.48	0.252	1.4
TCTGCAAGGTCAGTTGGTCAGCTAACGAGCTGCC	4.25	2.88	-0.037	2.09	1.17	3.4	1.45	2.47	1.5	1.72	1.67	2.69	0.998	1.09	1.99	2.09	-0.237	2.67	-0.428	4.43
CCTACTGGGCCAAAGGTCATTGATTCCAATGCTC	4.82	5.3	4.17	4.72	0.913	6.33	12	10.5	10.7	11.4	5.22	7.01	0.541	0.177	3.56	5.31	2.33	6.35	1.33	4.46
ATCAAAAGGTCGACGAGGTGAGTATACACCGTTT	4.64	3.46	0.265	2.86	0.587	4.82	3.29	3.63	1.47	2.53	0.837	2.54	1.44	1.18	2.16	3.22	0.528	3.88	1.22	4
TCTAGGAGGACACGAAAGGTCAGAGCTCGACATC	3.28	3.77	3.29	3.49	-0.113	3.91	1.98	3.19	2.99	2.51	2.31	2.52	0.115	-0.502	2.04	4.08	0.408	4.32	1.42	4.35
TGTCAAAGTTCAAAGGTAACGTAGGTATCCACAC	6.64	6.44	4.15	4.46	1.58	5.79	8.31	7.65	4.86	7.25	0.105	4.5	1.01	1.42	2.88	5.78	3.36	6.75	1.57	5.06
CCGACTGGGGCAGAAAGGTTACGATACCATCCGG	0.702	0.832	-0.247	1.01	-0.887	2.34	2.25	3.05	0.964	2.25	1.98	2.35	-0.302	-0.0493	1.17	1.39	-0.337	1.72	-0.00415	1.92
AGAACGAGGGCACGCTGAGTTGATATCAGAGTAG	0.635	0.337	-0.489	-0.0642	-0.77	2.02	2.14	1.79	0.489	1.22	4.16	3.89	0.683	-0.135	0.168	1.44	0.106	0.865	-0.122	2.5
CAAACTAGGTCCCCGGAAGGTCAAAGTCCGCATG	2.38	3.13	2.88	2.9	0.475	3.7	2.01	2.86	0.494	1.63	4	4.13	0.31	0.647	3.1	3.72	1.36	3.99	0.686	3.24
TCGAGTAGGTTAGTCGGGGGATTCAGCCAACATA	0.552	0.506	-0.00348	2.06	6.46	1.13	0.0949	1.49	1.26	1.28	2.61	3.13	3.86	5.11	0.49	0.855	0.0667	0.615	0.264	0.779
GGAACGAGGGCAAAGTTGATACCATCTGTCGACG	1.54	1.06	0.172	1.17	-0.157	4.04	6.72	6.85	6.52	7.6	3.89	3.91	0.382	-0.0769	0.593	1.61	0.644	2.09	0.0395	2.42
GCGACTGCGGCATCAGCAGGTTACCATAACTTAA	-0.558	-0.742	0.0285	-0.388	-1.12	-0.34	-0.014	-0.695	-0.628	-0.649	-0.255	-0.657	-1.23	-0.596	-0.378	-0.379	-0.376	-0.0824	-0.219	-0.277
TAGCCTAGGCCAGATCGGGCCAGTATACGCTATA	-0.616	-1.17	-0.865	-1.22	-1.15	-1.12	0.0311	-1.24	-0.873	-1.05	-0.93	-0.678	-0.211	-0.658	-1.06	-0.946	-0.923	-0.593	-1.1	-0.396
AGTCAAAGTTCATCTCGGTAACGTAAGATATGCT	6.81	6.1	5.38	3.79	1.92	4.76	6.02	6.19	3.18	5.22	0.386	2.85	1.54	1.05	2.38	4.97	4.44	3.65	1.33	5.06
ATCTCTAGGGAACCAAGTTCAGTGAATGCCGAAC	-0.221	0.011	0.471	0.284	0.239	0.00792	-0.0553	0.046	0.00419	0.0789	0.604	0.283	0.0886	0.863	0.45	1.24	1.73	0.461	0.0341	0.674
ATATGTACGTTAGCTGGGGTCATTCAGACTAGGC	3.94	3.99	2.29	4.39	1.42	4.07	1.74	2.27	0.566	1.33	0.759	1.55	1.41	1.62	2.55	5.7	3.18	5.82	1.41	2.57
TCTAGCAGGCCAGAGGGTCACTAAAGAGGTACGG	0.744	0.827	-0.521	0.924	-1.08	2.12	1.48	2.66	1.97	2.41	0.806	0.475	-0.497	-1.37	0.659	1.14	-0.609	1.8	-0.574	2.05
GCTAGTTGGTCAGTAATAGGTCACACACCGGTCG	1.19	1.72	1.74	1.77	0.0415	2.79	1.44	2.52	0.756	1.82	1.6	2.79	-0.0555	-0.765	1.88	2.1	0.429	2.93	0.809	2.57
GATACAGGGTCAGCTAGAGGCCAGAGAATGGAAA	4.74	2.83	-0.346	2.73	-0.535	4.65	3.8	3.53	1.08	2.59	1.5	2.31	0.246	-1.1	2.84	3.34	0.000802	4.73	0.734	4.34
CGAAATAGGTCAGAACAGGACAGTGAAGGATGAT	2.81	2.42	0.564	1.63	0.228	3.89	4.52	4.6	2.18	3.59	6.51	6.4	1.62	1.69	1.47	1.69	0.395	1.87	1.05	3.71
ACTCAAAGTTCACTAGGTAACGTAAGATTCAGCT	5.32	5.16	3.54	3.55	1.83	4.73	5.15	5.21	2.16	4.22	3.09	4.19	1.81	1.14	3.86	4.2	3.09	3.17	3.01	4.95
AATACAGGGTCATCGTTGGCCAGAGTACGCACAG	7.42	6.21	2.13	4.57	1.5	5.96	6.68	5.97	2.51	4.75	2.72	4.4	1.78	2.43	2.34	4.57	0.72	5.31	1.34	4.37
GCATATAGGTAATACAGGGTGAAAGTCCGATTGT	0.317	0.746	-0.223	0.369	-0.0682	1.92	1.44	1.47	0.819	0.965	4.15	3.22	1.15	0.404	1.08	0.411	0.164	1.35	0.52	0.281
CCAGACAGGTGAGAGGGTAACTCAGCCTCGATTA	0.0104	0.0679	-0.0244	0.043	-0.609	1.65	1.99	2.94	0.655	2.18	0.762	1.58	-0.651	-0.852	0.818	-0.0811	-0.117	0.443	0.0595	0.951
TCTTGTAGAACAAGCAGGTTAAGAAAGCCTGAGT	0.0411	-0.117	-0.158	-0.0832	-0.582	0.777	-0.27	1.19	2.58	1.82	1.62	0.593	0.632	-0.0834	-0.0982	0.365	0.0921	0.607	-0.498	0.0626
